Measurements as given in article PMC5540273 (PLoS ONE, 2017).

What was measured:
Settings in all cases: concentration: 1 μM,replicates: in singlicate; n = 1
[1] = system: JAK1(JH2domain-pseudokinase)
[2] = system: JAK2(JH1domain-catalytic)
[3] = system: JAK3(JH1domain-catalytic)
[4] = system: T1, JNK1
T1 construct: gene MAPK8

[5] = system: T2, JNK2
T2 construct: gene MAPK9

[6] = system: T3, JNK3
T3 construct: gene MAPK10

[7] = system: KIT-autoinhibited
[8] = system: KIT
[9] = system: LATS1
[10] = system: LATS2
[11] = system: LCK
[12] = system: LIMK1
[13] = system: LIMK2
[14] = system: T4, LKB1
T4 construct: gene STK11

[15] = system: T5, LOK
T5 construct: gene STK10

[16] = system: LRRK2
[17] = system: LTK
[18] = system: LYN
[19] = system: T6, LZK
T6 construct: gene MAP3K13

[20] = system: MAK
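Note: KINOMEscan kinase panel screen.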

Which “%Inh” value [1] does the source give for `FC(F)(F)c1cc(Br)cc(Nc2nccc(-c3cnn4ncccc34)n2)c1` [GW810578] here?
Its value is 80%.

And the “%Inh” value [2]?
Its value is 0%.

What about the “%Inh” value [3] of the same compound?
Its value is 0%.

What about the “%Inh” value [4] of the same compound?
The value was 0%.

And the “%Inh” value [5]?
Its value is 5%.

What about the “%Inh” value [6] of the same compound?
The value was 1%.

And the “%Inh” value [7]?
Its value is 63%.

And the “%Inh” value [8]?
The value was 100%.

And the “%Inh” value [9]?
The value was 0%.

And the “%Inh” value [10]?
Its value is 6%.

And the “%Inh” value [11]?
Its value is 4%.

And the “%Inh” value [12]?
Its value is 0%.

What about the “%Inh” value [13] of the same compound?
The value was 0%.

What about the “%Inh” value [14] of the same compound?
The value was 14%.

And the “%Inh” value [15]?
The value was 25%.

What about the “%Inh” value [16] of the same compound?
Its value is 58%.

And the “%Inh” value [17]?
Its value is 18%.

What about the “%Inh” value [18] of the same compound?
Its value is 8%.

What about the “%Inh” value [19] of the same compound?
The value was 0%.

What about the “%Inh” value [20] of the same compound?
The value was 55%.

With `Cc1ccc2c(-c3ccnc(Nc4ccc(C(F)(F)F)cc4)n3)cnn2n1` [GW819776] as the compound, how does the “%Inh” value [1] read?
Its value is 57%.

What about the “%Inh” value [2] of the same compound?
Its value is 29%.

What about the “%Inh” value [3] of the same compound?
Its value is 0%.

And the “%Inh” value [4]?
Its value is 91.5%.

And the “%Inh” value [5]?
The value was 53%.

What about the “%Inh” value [6] of the same compound?
Its value is 78%.

And the “%Inh” value [7]?
The value was 34%.

And the “%Inh” value [8]?
The value was 78%.

And the “%Inh” value [9]?
Its value is 0%.

And the “%Inh” value [10]?
Its value is 0%.

And the “%Inh” value [11]?
Its value is 10%.

What about the “%Inh” value [12] of the same compound?
The value was 2%.

What about the “%Inh” value [13] of the same compound?
Its value is 0%.

And the “%Inh” value [14]?
The value was 24%.

What about the “%Inh” value [15] of the same compound?
The value was 16%.

And the “%Inh” value [16]?
The value was 0%.

And the “%Inh” value [17]?
Its value is 28%.

And the “%Inh” value [18]?
Its value is 1%.

And the “%Inh” value [19]?
The value was 0%.

And the “%Inh” value [20]?
The value was 20%.

How did the “%Inh” value [1] turn out when `COc1cccc(C2=C(Nc3cccc(Cl)c3)C(=O)NC2=O)c1` [SB-341556] was run?
Its value is 0%.

And the “%Inh” value [2]?
Its value is 45%.

What about the “%Inh” value [3] of the same compound?
The value was 92.9%.

What about the “%Inh” value [4] of the same compound?
The value was 25%.

And the “%Inh” value [5]?
Its value is 44%.

What about the “%Inh” value [6] of the same compound?
The value was 32%.

And the “%Inh” value [7]?
The value was 0%.

And the “%Inh” value [8]?
Its value is 14%.

And the “%Inh” value [9]?
Its value is 0%.

And the “%Inh” value [10]?
The value was 0%.

And the “%Inh” value [11]?
The value was 15%.

What about the “%Inh” value [12] of the same compound?
The value was 67%.

What about the “%Inh” value [13] of the same compound?
Its value is 0%.

What about the “%Inh” value [14] of the same compound?
Its value is 0%.

And the “%Inh” value [15]?
The value was 9%.

What about the “%Inh” value [16] of the same compound?
The value was 83%.

What about the “%Inh” value [17] of the same compound?
Its value is 86%.

And the “%Inh” value [18]?
Its value is 0%.

And the “%Inh” value [19]?
Its value is 0%.

And the “%Inh” value [20]?
The value was 0%.

With `CCCC(=O)Nc1n[nH]c2ncccc12` [SB-601436] as the compound, how does the “%Inh” value [1] read?
The value was 4%.

What about the “%Inh” value [2] of the same compound?
The value was 18%.

What about the “%Inh” value [3] of the same compound?
The value was 0%.

And the “%Inh” value [4]?
Its value is 20%.

What about the “%Inh” value [5] of the same compound?
The value was 6%.

And the “%Inh” value [6]?
The value was 1%.

And the “%Inh” value [7]?
Its value is 0%.

What about the “%Inh” value [8] of the same compound?
Its value is 0%.

And the “%Inh” value [9]?
The value was 40%.

And the “%Inh” value [10]?
Its value is 0%.

What about the “%Inh” value [11] of the same compound?
Its value is 14%.

What about the “%Inh” value [12] of the same compound?
The value was 0%.

And the “%Inh” value [13]?
Its value is 0%.

What about the “%Inh” value [14] of the same compound?
Its value is 0%.

And the “%Inh” value [15]?
The value was 3%.

And the “%Inh” value [16]?
The value was 0%.

What about the “%Inh” value [17] of the same compound?
Its value is 4%.

What about the “%Inh” value [18] of the same compound?
The value was 0%.

What about the “%Inh” value [19] of the same compound?
Its value is 0%.

What about the “%Inh” value [20] of the same compound?
The value was 7%.

Which results are given for `C[C@@H](Oc1cc(-n2cnc3ccc(-c4ccncc4)cc32)sc1C(N)=O)c1ccccc1Cl` [GSK483724]?
%Inh [1]: 0%; %Inh [2]: 19%; %Inh [3]: 0%; %Inh [4]: 45%; %Inh [5]: 27%; %Inh [6]: 18%; %Inh [7]: 6%; %Inh [8]: 36%; %Inh [9]: 3%; %Inh [10]: 54%; %Inh [11]: 40%; %Inh [12]: 20%; %Inh [13]: 0%; %Inh [14]: 0%; %Inh [15]: 92.2%; %Inh [16]: 8%; %Inh [17]: 25%; %Inh [18]: 0%; %Inh [19]: 0%; %Inh [20]: 29%

What does the source list for `Cn1ccc2ncnc(Oc3ccc(NC(=O)Nc4cncc(C(F)(F)F)c4)c(Cl)c3)c21`?
%Inh [1]: 0%; %Inh [2]: 0%; %Inh [3]: 0%; %Inh [4]: 0%; %Inh [5]: 0%; %Inh [6]: 0%; %Inh [7]: 17%; %Inh [8]: 99.9%; %Inh [9]: 0%; %Inh [10]: 0%; %Inh [11]: 50%; %Inh [12]: 0%; %Inh [13]: 0%; %Inh [14]: 0%; %Inh [15]: 99.2%; %Inh [16]: 0%; %Inh [17]: 16%; %Inh [18]: 32%; %Inh [19]: 0%; %Inh [20]: 0%

How did the “%Inh” value [1] turn out when `CNC(=O)c1ccccc1Nc1nc(Nc2cccc(CS(C)(=O)=O)c2)ncc1C.O=CO` [GSK1520489] was run?
The value was 97.8%.

What about the “%Inh” value [2] of the same compound?
The value was 98.7%.

What about the “%Inh” value [3] of the same compound?
The value was 99.9%.

What about the “%Inh” value [4] of the same compound?
Its value is 99.9%.

What about the “%Inh” value [5] of the same compound?
The value was 99.7%.

And the “%Inh” value [6]?
Its value is 99.9%.

What about the “%Inh” value [7] of the same compound?
Its value is 62%.

What about the “%Inh” value [8] of the same compound?
Its value is 97.8%.

What about the “%Inh” value [9] of the same compound?
The value was 71%.

And the “%Inh” value [10]?
The value was 69%.

And the “%Inh” value [11]?
Its value is 99.8%.

And the “%Inh” value [12]?
The value was 47%.

And the “%Inh” value [13]?
The value was 0%.

And the “%Inh” value [14]?
Its value is 0%.

What about the “%Inh” value [15] of the same compound?
The value was 99.8%.

And the “%Inh” value [16]?
The value was 90%.

What about the “%Inh” value [17] of the same compound?
Its value is 89%.

What about the “%Inh” value [18] of the same compound?
The value was 95.1%.

And the “%Inh” value [19]?
The value was 97.3%.

And the “%Inh” value [20]?
Its value is 0%.
